Bioassay records (PubChem)
The list is not random: actives were taken first. Their share in the collection is about 1.9%.
eIF4H FP inh – inhibitors of RNA binding by human eIF4H; Q15056; eIF4H fluorescence polarization binding assay; inhibition, % at 35 µM; 0.94% of 290,000 active; AID 2012;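 note: calls also rest on retests at 20 µM and on dose response follow-up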
14-3-3 Bad inh – disrupts binding of bovine 14-3-3 zeta to phospho-Bad peptide. 0.71% of 220,000 active. TR-FRET 14-3-3zeta/Dy647-pBad peptide displacement, 1 h. P63103. inhibition, % at 21.7 µM. AID 781;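 active = inhibition above about 70%, limit read from the data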;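 note: 0% = full 14-3-3 plus peptide FRET controls and 100% = background without 14-3-3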
Target sequence (P63103 whole entry, looked up): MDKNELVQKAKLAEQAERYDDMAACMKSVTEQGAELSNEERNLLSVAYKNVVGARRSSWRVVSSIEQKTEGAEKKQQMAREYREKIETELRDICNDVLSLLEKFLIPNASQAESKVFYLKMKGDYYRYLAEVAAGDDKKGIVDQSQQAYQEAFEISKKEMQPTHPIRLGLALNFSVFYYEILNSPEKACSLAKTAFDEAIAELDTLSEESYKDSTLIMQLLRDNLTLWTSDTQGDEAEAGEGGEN
PABP polyA inh – blocks human PABP binding to poly(A) RNA; P11940; calls only at 35 µM; fluorescence polarization; AID 2014; 1% of 290,000 active;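 note: calls also rest on retests at 20 µM and on dose response follow-up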
PABP1 MLLE inh – blocks PAM2 peptide binding to the PABP1 MLLE domain | AID 588489 | inhibition, % at 20 µM | P11940 | GST-MLLE / FITC-PAM2 fluorescence polarization | 0.36% of 360,000 active; in the data active = inhibition above about 35%, passing the limit was not always enough;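 note: plate controls were DMSO wells with GST-MLLE for no effect and wells lacking GST-MLLE protein for full effect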
eIF4E-4G inh – eIF4E/eIF4G interaction inhibition in translation initiation. 0.37% of 220,000 active. inhibition, % at 21.7 µM. P63073+Q04637. AID 782. TR-FRET eIF4E-eIF4GI(517-606) binding, 2 h;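 active = inhibition above about 30%, limit read from the data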;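 note: 0% = full FRET control wells and 100% = background wells lacking eIF4GI fragment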
Starred values were filed as active, the others as inactive; i = inactive; ? = inconclusive; / = not tested or not shown; + = active, no number; [ ] = remark or other dose. Unless noted, the rule behind the calls is not given here.

SMILES | eIF4H FP inh | 14-3-3 Bad inh | PABP polyA inh | PABP1 MLLE inh | eIF4E-4G inh
Cc1n[nH]c(=S)n(NC(=O)/C=C/C(=O)Nn2c(=S)[nH]nc(C)c2=O)c1=O | 92* | 85* | + | 10 | 5
Cc1nc2c(c(=O)n1CCC1=CCCCC1)c1nc3ccccc3nc1n2/N=C/c1ccco1 | 68* | / | + | 14 | /
CCCN1CCN(C(=O)c2ccc3[nH]c(C)c(C)c3c2)CC1 | / | / | / | -1 | /
C=CC[C@@H](CC(=O)N[C@H](CO)Cc1ccccc1)C(=O)NC[C@H](OC(=O)[C@@H](CC=C)Cc1ccc(F)cc1)c1ccccc1 | / | / | / | 6 | /
CC(C)Oc1ccc(C(=O)Nc2ccc3c(c2)n(C)c(=O)n3C)cc1 | 6 | / | i | 0 | /
CC(=O)c1ccc(NC(=O)C2Cc3ccccc3CN2C(=O)c2ccccc2)cc1 (centres undefined) | 2 | -3 | i | -7 | 2
Oc1ccc(Cl)cc1Nc1nc(NCC2CCCO2)c2ccccc2n1 (centres undefined) | / | / | / | -7 | /
Cc1cccc(N2CCN(C(=O)c3cc(S(=O)(=O)N4CCOCC4)cn3C)CC2C)c1 (centres undefined) | -12 | / | i | -10 | /
FC(F)(F)c1ccc(Cl)c(-n2c(-c3cc(-c4ccco4)[nH]n3)n[nH]c2=S)c1 | ? | 4 | + | -54 | -6
O=C(COC(=O)COc1ccc(Br)cc1)NC1CCS(=O)(=O)C1 (centres undefined) | / | / | / | 9 | /
COc1ccc(OC)c(C2=NS(=O)(=O)N(C)C(C(=O)Nc3ccc(F)cc3F)=C2)c1 | -10 | / | i | 4 | /
Oc1ccc(N=Cc2ccc(-c3cccs3)s2)cc1 | 51* | 15 | i | -3 | 3
COc1ccc(NS(=O)(=O)c2ccc(Br)cc2)cn1 | -4 | / | i | 3 | /
CCc1nnc(NC(=O)CSc2ccc(-c3cccs3)nn2)s1 | ? | -7 | + | 32 | 1
CC(=O)C1=C(C)NC(SCc2ccc(C#N)cc2)=C(C#N)C1c1ccco1 (centres undefined) | 72 | -23 | i | -2 | 44*[fluorescence artefact?]
Cn1cnnc1Sc1ccc(C(=O)OCC(=O)Nc2cc(Cl)cc(Cl)c2)cc1[N+](=O)[O-] | -14 | 86*[fluorescence artefact?] | i | -30 | 29
C[C@]12CCC3c4ccc(OCC(=O)O)cc4CCC3C1CCC2=O (some centres undefined) | 3 | -1 | i | -5 | -7
O=C1N=C(C=c2ccc(=Cc3[nH]c(=O)[nH]c3O)cc2)C(=O)N1 | 10 | -1 | i | / | -2
CC/C(=N\Nc1ccc([N+](=O)[O-])cc1)c1ccccc1 | 61 | -7 | + | -74 | -4
COc1ccc(/C=C2/NC(=O)N(Cc3ccccc3F)C2=O)cc1OC | ? | 5 | + | -3 | -1
O=C(Cc1ccc(F)cc1)Nc1nc(-c2ccc(F)c(F)c2)cs1 | -7 | / | i | 27 | /
COc1ccc(C(NC(=O)C2CCN(CCOc3ccc(Cl)cc3Cl)CC2)c2cccs2)cc1 (centres undefined) | / | / | / | -2 | /
CCCCCCn1c(=O)[nH]c2nc3cc(N)c(C)cc3nc2c1=O | 65 | 18 | + | i | 27
Cc1cc(C(=O)Nc2sccc2C#N)c2ccccc2n1 | 61 | / | + | -59 | /
O=c1[nH]c(CS(=O)(=O)c2ccccc2)nc2ccccc12 | 10 | -3 | i | 13 | 0
SMILES | eIF4H FP inh | 14-3-3 Bad inh | PABP polyA inh | PABP1 MLLE inh | eIF4E-4G inh
CCCNC(=O)OC[C@H]1O[C@H](CCO/N=C/C[C@@H]2C=C[C@H](OC(C)=O)[C@@H](COC(C)=O)O2)C=C[C@@H]1Oc1ccc(OC)cc1 | 2 | 5 | i | / | -6
C/C(=N/NC(=O)C1COc2ccccc2O1)c1ccc(Br)s1 (centres undefined) | -13 | 1 | i | 1 | 98*
COC(=O)c1ccc(NC(c2ccc(Cl)cc2)P(=O)(OC)OC)cc1 (centres undefined) | 80* | -3 | + | -3 | -1
COc1ccccc1C(=O)N1CCCC(C)(C(=O)NS(=O)(=O)C2CC2)C1 (centres undefined) | / | / | / | 9 | /
O=C(CSc1ccccc1C(=O)O)NC1CCCCCC1 | 3 | 0 | i | 79* | -1
COc1cccc(N2CCN(CC(=O)NC(=O)NCc3ccco3)CC2)c1 | 88 | 1 | + | -16 | 6
COc1cc(CO)c(Br)cc1OCC(N)=O | 4 | 82* | i | -3 | 1
CC1CCN(c2ccccc2NC(=S)NC(=O)c2cccs2)CC1 | -3 | -2 | i | 35 | -2
C/C=C/C=C/C(=O)[C@@H]1[C@@H]([C@]2(C)OC(=O)C(C)=C2O)[C@H]2/C(=C(O)/C=C/C=C/C)C(=O)[C@]1(C)C(=O)C2(C)O (some centres undefined) | 61* | -4 | i | -8 | -21
CCC(C)C(=O)Nc1nc(-c2ccc3c(c2)NC(=O)CO3)cs1 (centres undefined) | 2 | 14 | i | 16 | 0
COc1cccc(NC(=O)C(c2ccccc2)N2CCCCC2)c1 (centres undefined) | 8.5* | -7 | + | -5 | -1
Fc1cccc(-n2c(-c3cccs3)nc3nc4ccccc4nc32)c1 | 9 | 40 | i | / | 9
CC(=O)C1=C(C)NC(SCc2cccc3ccccc23)=C(C#N)C1c1ccco1 (centres undefined) | 38 | -3 | i | -5 | 0
CCC1(C)Cc2c(sc3[nH]c(=S)[nH]c(=S)c23)CO1 (centres undefined) | -2 | / | i | 27 | /
CCC1(C)Cc2c(sc3[nH]c(=O)[nH]c(=O)c23)CS1 (centres undefined) | 66* | 17 | + | 32 | -7
c1ccc2c(c1)CCCN2c1nc2ccccc2n2cnnc12 | 80* | 8 | + | -51 | -8
Cc1ccc(CNC(=O)CSc2nccn(-c3ccc(C)c(F)c3)c2=O)cc1 | / | / | / | 41* | /
c1cc2c3c(cccc3c1)C(N1CCOCC1)=N2 | 58 | 8 | + | 33 | 2
CN1CCc2c(sc3ncn4nc(-c5ccccc5O)nc4c23)C1 | 48 | / | ? | / | /
CN(C(=O)c1cccc(COc2ccc(Cl)cc2Cl)c1)c1ccccc1 | -9 | -10 | + | -2 | 3
CNc1cc(C)nc(N2CCOCC2)n1 | 92* | -1 | i | 3 | -3
Cc1ccccc1Cn1cccc1/C=C1/C(=N)N2C=CSC2=NC1=O | 66* | -7 | + | -45 | -1
C#CCn1c(=NC(=O)c2cc(Cl)sc2Cl)sc2cc(S(N)(=O)=O)ccc21 | -8 | 76* | i | -8 | 4
CC1CCN(C(=O)NC(=O)c2ccc(Cl)cc2)CC1 | -5 | / | i | 0 | /
CC1(C)Nc2ccc(O)cc2-c2c1ssc2=S | 80 | -1 | + | 17 | 0
NC(N)=NS(=O)(=O)c1ccc(NC(=S)NC(=O)/C=C/c2ccco2)cc1 | 88 | 28 | + | 2 | 2
CCC(=O)Nc1ccc(NC(=O)c2cc3ccccc3o2)c(OC)c1 | -8 | / | i | -6 | /
CC1CCN(S(=O)C23CC4CC(CC(C4)C2)C3)CC1 (centres undefined) | -2 | 7 | i | -10 | 1
O=C1N/C(=C/c2cccs2)C(=O)N1Cc1ccccc1F | 7 | 0 | i | -9 | 1
